Measured values reported in PubChem BioAssay (EPA / NIEHS).
Records with an inconclusive call do not appear. Active and inactive are the calls of the source. How the source made its calls: active means hit-call score of the fitted dose curve at least 0.9, where 1 is the maximum; inconclusive means response in the unintended direction; inactive means score below 0.9.

These compounds were tested against human Peroxisome Proliferator-activated Receptor delta (PPARd), PPARD (gene 5467) (UniProt Q03181) (assay: ATG_PPARd_TRANS: Attagene TRANS-FACTORIAL HepG2 Assay for human Peroxisome Proliferator-activated Receptor delta (PPARd) (AID 2283002)).
Chain of human Peroxisome Proliferator-activated Receptor delta (PPARd), PPARD (gene 5467) (Q03181 whole entry, looked up): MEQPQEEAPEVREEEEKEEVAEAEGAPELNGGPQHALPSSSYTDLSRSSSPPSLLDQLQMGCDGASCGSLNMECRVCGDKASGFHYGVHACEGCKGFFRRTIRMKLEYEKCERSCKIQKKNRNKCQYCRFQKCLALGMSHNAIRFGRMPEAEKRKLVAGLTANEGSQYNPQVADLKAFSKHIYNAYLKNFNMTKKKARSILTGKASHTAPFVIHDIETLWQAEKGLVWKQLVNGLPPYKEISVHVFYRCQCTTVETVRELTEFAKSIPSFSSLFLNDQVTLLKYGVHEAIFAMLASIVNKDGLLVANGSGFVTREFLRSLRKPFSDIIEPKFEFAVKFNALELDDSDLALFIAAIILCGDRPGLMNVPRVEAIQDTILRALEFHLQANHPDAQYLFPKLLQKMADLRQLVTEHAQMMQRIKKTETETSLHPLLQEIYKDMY
Method: ATG_TRANS is a cell-based, multiplexed-readout assay that uses HepG2, a human liver cell line, with measurements taken at 24 hours after chemical dosing in a 24-well plate.ATG_PPARd_TRANS is one of 30 assay component(s) measured or calculated from the ATG_TRANS assay. It is designed to make measurements of mRNA induction, a form of inducible reporter, as detected with fluorescence intensity signals by Reverse transcription polymerase chain reaction (RT-PCR) and Capillary electrophoresis technology.Data from the assay component ATG_PPARd_TRANS was analyzed into 1 assay endpoint. This assay endpoint, ATG_PPARd_TRANS, was analyzed in the positive analysis fitting direction relative to DMSO as the negative control and baseline of activity. Using a type of inducible reporter, measures of mRNA for gain-of-signal activity can be used to understand the reporter gene at the transcription factor-level as they relate to the gene PPARD. Furthermore, this assay endpoint can be referred to as a primary readout, because this assay has produced multiple assay endpoints where this one serves a reporter gene function. To generalize the intended target to other relatable targets, this assay endpoint is annotated to the nuclear receptor intended target family, where the subfamily is non-steroidal.
Human liver HepG2 cells are transiently transfected with multiple reporter transcription units (MRTUs) in 6-well plates using FuGene 6 reagent (Roche; 3 ml FuGene/1 mg DNA). The MRTU constructs are regulated by a cis-regulating element (promoter). […] A major difference between the CIS and TRANS system is that in CIS activities of endogenous TFs are measured, whereas the TRANS assay evaluates changes in activities of exogenous, chimeric NR-Gal4 proteins. […] At the end of 24 hour incubation, total RNA was isolated using TriZol reagent (Invitrogen). The isolated RNA is then reverse-transcribed using oligo(dT) primer and Mo-MLV reverse transcriptase (Invitrogen) with DNAse I (Ambion) treatment for 30 min. The one-tenth of the produced cDNA was amplified by PCR using Taq DNA polymerase (Invitrogen) and two reporter sequence-specific primers. The PCR products were fluorescently labeled by primer extension with 6-arboxyfluorescein (6-FAM) 5'-labeled reporter sequence-specific primer (2 min at 95 C, 20 s at 68 C and 10 min at 72 C) and these products were digested with 5U of HpaI (New England Biolabs) for 2h at 37 C. The fragments were purified using Qiaquick PCR columns (Qiagen), analyzed on an ABI 3130xL genetic analyzer (Applied Biosystems) with peak positions identified by using a set of X-rhodamine (ROX)-labeled MapMarker1000 molecular weight standards (BioVentures). The raw capillary electrophoresis data was processed using Attagraph software (Attagene).

Row | Compound | outcome
1 | CCO[Si](CCC(F)(F)C(F)(F)C(F)(F)C(F)(F)C(F)(F)C(F)(F)F)(OCC)OCC | inactive
2 | C=C(C)C(=O)OCC(F)(F)C(F)(F)C(F)(F)F | inactive
3 | FC(F)(F)C(F)(F)C(F)(F)C(F)(F)C(F)(F)C(F)(F)CCS | inactive
4 | O=C(O)C=C(C(F)(F)F)C(F)(F)F | inactive
5 | O=S(=O)(OCCOC(F)(F)F)C(F)(F)F | inactive
6 | CC(C)(C)C(=O)CC(=O)C(F)(F)C(F)(F)C(F)(F)F | inactive
7 | OCCCC(F)(F)C(F)(F)C(F)(F)F | inactive
8 | OCC(F)(F)C(F)(F)C(F)(F)C(F)(F)C(F)(F)C(F)F | inactive
9 | C=CC(=O)OCC(F)(F)C(F)(F)C(F)(F)C(F)(F)COC(=O)C=C | inactive
10 | Nc1ccc([N+](=O)[O-])cc1O | inactive
11 | CCc1ccc(C(c2ccc(CC)cc2)C(Cl)Cl)cc1 | inactive
12 | C=CC(=O)OCC(F)(F)C(F)(F)C(F)(F)C(F)(F)C(F)(F)C(F)(F)C(F)(F)F | inactive
13 | O=C(O)C(F)(F)C(F)(F)C(F)(F)C(F)(F)C(F)(F)C(F)(F)C(F)(F)C(F)(F)Cl | inactive
14 | C=C(C)C(=O)OCC(F)(F)C(F)(F)C(F)(F)C(F)(F)C(F)(F)C(F)(F)C(F)(F)F | inactive
15 | FC(F)(F)C(F)(F)C(F)(F)C(F)(F)C(F)(F)C(F)(F)C(F)(F)C(F)(F)F | inactive
16 | CCN(CC)c1ccc2c(C)cc(=O)oc2c1 | inactive
17 | OCC(F)(F)C(F)(F)C(F)(F)F | inactive
18 | CCCCCCS | inactive
19 | C1COCCN1 | inactive
20 | OCC(F)(F)C(F)(F)C(F)(F)C(F)F | inactive

Row | Compound | outcome
21 | CCCCCCOC(=O)c1ccccc1 | inactive
22 | FC(F)(Br)C(F)(F)C(F)(F)C(F)(F)C(F)(F)C(F)(F)Br | inactive
23 | O=C(Cl)C(F)(F)C(F)(F)C(F)(F)C(F)(F)C(F)(F)C(F)(F)C(F)(F)C(F)(F)F | inactive
24 | CCCCNc1ccccc1 | inactive
25 | CCCCCCC(C)OC(=O)CCCCC(=O)OC(C)CCCCCC (stereo not given) | inactive
26 | CC(C)(C)c1ccc(OC2CCCCC2O)cc1 (stereo not given) | inactive
27 | COC(=O)C1CCC(C(=O)OC)CC1 (stereo not given) | inactive
28 | O=S(=O)(OCC(F)F)C(F)(F)F | inactive
29 | CCCCCC=O | inactive
30 | CCCCOCCOCCOC(=O)CCCCC(=O)OCCOCCOCCCC | inactive
31 | Cc1ccc(S(=O)(=O)OCC(F)(F)C(F)(F)C(F)(F)C(F)(F)C(F)(F)C(F)F)cc1 | inactive
32 | CCCCCCCOC(=O)c1ccccc1C(=O)OCCCCCCC | inactive
33 | O=C(C=Cc1ccccc1)OCC=Cc1ccccc1 | inactive
34 | Nc1ccc(S(=O)(=O)Nc2nccs2)cc1 | inactive
35 | C=CC/C=C/C/C=C/C/C=C/C | inactive
36 | CCCCCCOC(=O)c1ccccc1O | inactive
37 | C=CC(F)(F)C(F)(F)C(F)(F)C(F)(F)C(F)(F)C(F)(F)C(F)(F)C(F)(F)C=C | inactive
38 | CCCCCCCCC(F)(F)C(F)(F)C(F)(F)C(F)(F)C(F)(F)C(F)(F)F | inactive
39 | FC(F)(F)C(F)(F)C(F)(F)C(F)(F)CCI | inactive
40 | O=C(O)C(F)(F)C(F)(F)C(F)(F)C(F)(F)C(F)(F)C(F)(F)C(F)(F)C(F)(F)C(F)(F)C(F)(F)C(F)(F)C(F)(F)F | inactive
